Jurkat NFkB inh: inhibitors of the PMA/ionomycin-induced NF-kB reporter in Jurkat cells; PMA/ionomycin-induced NF-kB luciferase reporter, luminescence; inhibition, % at 4 µM; 330,000 compounds, 0.53% hits; AID 435003; in the data active = inhibition above about 50%
Shn3 3UTR inh: Schnurri-3 reporter inhibition in Clone20 osteoblasts; 360,000 compounds, 0.52% hits; Clone20 osteoblast Shn3 3'UTR firefly luciferase, 24 h; inhibition, % at 12.5 µM; AID 588674;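 active = mean inhibition of at least 75% with every replicate also reaching 75%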;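 also: 0% = median of neutral control wells and 100% = pilot-screen positive control compound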
Gli-Sufu antag: blocks Gli-Sufu signaling in a luciferase reporter; Sufu-KO-LIGHT fibroblasts, Gli luciferase reporter luminescence; inhibition, % at 5 µM; 340,000 compounds, 0.74% hits;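 active = inhibition above about 55%, limit read from the data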;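 also: 0% = DMSO-treated cells and 100% = wells with medium but no cells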
697 NFkB inh: lowers PMA/ionomycin-induced NF-kB signal in 697 B cells; 697 B-cell NF-kB luciferase reporter, 16 h; inhibition, % at 4 µM; 330,000 compounds, 0.33% hits; AID 435022; in the data active = inhibition above about 35%
Mdm2 MdmX PPI: inhibitors of human Mdm2/MdmX interaction. inhibition, % at 8 µM. O15151+Q00987. AID 485346. SaOS-2 split-luciferase Mdm2/MdmX complementation, luminescence. 330,000 compounds, 3% hits;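 active = inhibition of at least 50% at 8 µM in the primary screen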
Target sequence (O15151 whole entry, looked up): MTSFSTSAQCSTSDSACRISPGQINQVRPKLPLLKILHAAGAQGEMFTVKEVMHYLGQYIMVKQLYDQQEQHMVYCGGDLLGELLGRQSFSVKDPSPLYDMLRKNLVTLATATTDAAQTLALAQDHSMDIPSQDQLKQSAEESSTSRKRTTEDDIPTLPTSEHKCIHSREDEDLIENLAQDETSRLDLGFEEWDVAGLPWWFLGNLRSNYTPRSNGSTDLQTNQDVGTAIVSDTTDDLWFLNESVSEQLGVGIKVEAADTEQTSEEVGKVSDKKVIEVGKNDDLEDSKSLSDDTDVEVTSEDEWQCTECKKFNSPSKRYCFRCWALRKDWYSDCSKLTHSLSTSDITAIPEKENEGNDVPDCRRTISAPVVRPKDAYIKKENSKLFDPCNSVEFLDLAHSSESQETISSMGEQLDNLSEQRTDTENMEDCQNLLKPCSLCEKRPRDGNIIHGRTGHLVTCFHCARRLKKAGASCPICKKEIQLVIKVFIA
Target sequence (Q00987 whole entry, looked up): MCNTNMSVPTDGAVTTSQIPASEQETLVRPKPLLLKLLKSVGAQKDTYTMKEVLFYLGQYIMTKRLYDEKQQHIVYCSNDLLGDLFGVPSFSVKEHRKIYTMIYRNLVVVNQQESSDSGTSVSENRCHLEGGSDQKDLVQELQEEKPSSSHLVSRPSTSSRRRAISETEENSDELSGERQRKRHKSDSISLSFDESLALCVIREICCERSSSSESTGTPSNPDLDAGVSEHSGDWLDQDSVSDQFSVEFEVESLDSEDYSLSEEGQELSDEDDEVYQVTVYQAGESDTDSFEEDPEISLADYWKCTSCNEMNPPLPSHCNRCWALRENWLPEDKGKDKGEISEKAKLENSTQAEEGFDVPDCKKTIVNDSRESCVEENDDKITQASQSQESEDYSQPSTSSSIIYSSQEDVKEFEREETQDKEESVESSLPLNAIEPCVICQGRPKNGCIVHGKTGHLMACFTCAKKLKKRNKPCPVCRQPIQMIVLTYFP
697 NFkB conf: lowers PMA/ionomycin-induced NF-kB signal in 697 B cells | shares compounds with 697 NFkB inh | inhibition, % at 4 µM | 2,000 compounds, 35% hits | 697 B-cell NF-kB luciferase, 16 h; in the data active = inhibition mostly above about 28%, no sharp cut-off; inactive = mostly below about 22%
Starred values were filed as active, the others as inactive. The list is not random: actives were taken first. Their share in the collection is about 3.8%.

`CC(=O)Nc1ccc(/C(C)=N/NC(=O)c2ccccc2Cl)cc1` gave Jurkat NFkB inh -6, Shn3 3UTR inh 3, Gli-Sufu antag -24, 697 NFkB inh -55 and Mdm2 MdmX PPI -30.
CCOC(=O)C1CCN(C(=O)c2ccccc2NC(C)=O)CC1 was read as Jurkat NFkB inh 11, Shn3 3UTR inh -19, Gli-Sufu antag 7, 697 NFkB inh 39*, Mdm2 MdmX PPI -2 and 697 NFkB conf 8.
Screening Cc1csc(NC(=O)CSc2nnc(-c3ccc(Cl)cc3)n2N)n1 returned Jurkat NFkB inh -3, Shn3 3UTR inh 1, Gli-Sufu antag -2, 697 NFkB inh 14 and Mdm2 MdmX PPI -12.
Screening CCOC(=O)C1CCN(c2ncnc3c2cnn3-c2ccc(Cl)cc2)CC1 returned Jurkat NFkB inh 24, Shn3 3UTR inh 35, Gli-Sufu antag 34, 697 NFkB inh 61*, Mdm2 MdmX PPI 17 and 697 NFkB conf 67*.
`C(=C\c1nnc(-c2cccs2)o1)/c1ccccc1` gave Jurkat NFkB inh -128, Shn3 3UTR inh -51, Gli-Sufu antag -95, 697 NFkB inh -260, Mdm2 MdmX PPI -155 and 697 NFkB conf -199.
Screening CN(C)CCN[C@H]1CCC2C3CC=C4C[C@@H](O)CC[C@]4(C)C3CC[C@@]21C (some centres undefined) returned Jurkat NFkB inh -49, Shn3 3UTR inh 8, Gli-Sufu antag 22, 697 NFkB inh -31 and Mdm2 MdmX PPI 23.
Screening CN(CC(=O)NCc1ccccn1)S(=O)(=O)c1ccc(Br)cc1 returned Jurkat NFkB inh 4, Shn3 3UTR inh -10, Gli-Sufu antag -1, 697 NFkB inh 8 and Mdm2 MdmX PPI 15.
Screening COc1cc(-c2nc(S(=O)(=O)c3ccc(C)cc3)c(N3CCOCC3)o2)cc(OC)c1OC returned Jurkat NFkB inh 3, Shn3 3UTR inh 3, Gli-Sufu antag -10, 697 NFkB inh 42*, Mdm2 MdmX PPI 31 and 697 NFkB conf 20.
For COc1ccccc1C(=O)NC(=O)COC(=O)Cn1[nH]c(=O)c2ccccc2c1=O the results were Jurkat NFkB inh 16, Shn3 3UTR inh 1, Gli-Sufu antag -9, 697 NFkB inh 20 and Mdm2 MdmX PPI -15.
CN1CCN(C(c2ccc(F)cc2)c2ccc3cccnc3c2O)CC1 (centres undefined) was read as Shn3 3UTR inh 27 and Gli-Sufu antag 5.
`COc1ccc(CN2C(=O)c3ccc(C(=O)O)cc3C2=O)cc1` gave Jurkat NFkB inh 18, Shn3 3UTR inh -12, Gli-Sufu antag -1, 697 NFkB inh 6 and Mdm2 MdmX PPI -32.
For CN(C)C(=O)CSc1ncnc2scc(-c3ccccc3)c12 the results were Jurkat NFkB inh -4, Shn3 3UTR inh 6, Gli-Sufu antag 10, 697 NFkB inh 2 and Mdm2 MdmX PPI 21.
Screening CCCNC(=O)C1(C)CCCN(Cc2ccccc2C#N)C1 (centres undefined) returned Shn3 3UTR inh 3.
`CC(=O)N1CC(C(=O)Nc2ccc3c(c2)OCO3)Oc2ccccc21` (centres undefined) gave Jurkat NFkB inh -16, Shn3 3UTR inh -24, Gli-Sufu antag -8, 697 NFkB inh -23 and Mdm2 MdmX PPI 18.
`Cc1cc(C)c(C#N)c(SCc2ccccc2)n1` gave Jurkat NFkB inh 7, Shn3 3UTR inh -2, Gli-Sufu antag -8, 697 NFkB inh -1 and Mdm2 MdmX PPI 6.
O=C(CCCCCN1C(=O)[C@@H]2Cc3ccccc3CN2C1=O)Nc1ccccc1Cl was read as Jurkat NFkB inh 5, Shn3 3UTR inh -2, Gli-Sufu antag -13, 697 NFkB inh -12 and Mdm2 MdmX PPI -6.
`CC1=NN(c2nc(-c3ccc(C)cc3)cs2)C(=O)C1N=Nc1cccc(O)c1` (centres undefined) gave Jurkat NFkB inh 7, Shn3 3UTR inh 27, Gli-Sufu antag 10, 697 NFkB inh 7 and Mdm2 MdmX PPI 36.
For Cc1ccc(-n2c(SCC(=O)NCc3ccco3)nc3c(sc4ccccc43)c2=O)cc1 the results were Jurkat NFkB inh 4, Shn3 3UTR inh 23, Gli-Sufu antag 45, 697 NFkB inh -34 and Mdm2 MdmX PPI 4.
O=C(Oc1ccc(Cl)c2ccccc12)N1CCCCC1 was read as Jurkat NFkB inh -32, Shn3 3UTR inh -4, Gli-Sufu antag -12, 697 NFkB inh -48 and Mdm2 MdmX PPI -18.
For Cc1ccc(-n2nc3c(c2NC(=O)C(C)C)CS(=O)(=O)C3)c(C)c1 the results were Jurkat NFkB inh -27, Shn3 3UTR inh 11, Gli-Sufu antag -10, 697 NFkB inh 5 and Mdm2 MdmX PPI 19.
`O=C(Cc1nnc(NC(=O)Nc2ccccc2)s1)Nc1ccccc1` gave Jurkat NFkB inh -5, Shn3 3UTR inh 1, Gli-Sufu antag 7, 697 NFkB inh -23 and Mdm2 MdmX PPI 10.
`CCn1c(=O)cc(OCC(=O)N(C)C2CCCCC2)c2ccccc21` gave Jurkat NFkB inh -2, Shn3 3UTR inh -11, Gli-Sufu antag 7, 697 NFkB inh 39*, Mdm2 MdmX PPI -11 and 697 NFkB conf 44*.
For C=CCOc1ccc(NC(=O)C(=O)NCCCn2ccnc2)cc1 the results were Jurkat NFkB inh 7, Shn3 3UTR inh -29, Gli-Sufu antag 10, 697 NFkB inh 46*, Mdm2 MdmX PPI -7 and 697 NFkB conf 34*.
Oc1ccc2ccccc2c1/C=N/Nc1ccccc1 was read as Jurkat NFkB inh 6, Shn3 3UTR inh -46, Gli-Sufu antag 8, 697 NFkB inh -8 and Mdm2 MdmX PPI 9.
CCOC(=O)c1nn(-c2ccccc2)c(C#N)c1NC(=O)c1nn(CC)cc1Br was read as Jurkat NFkB inh 13, Shn3 3UTR inh 70, Gli-Sufu antag 23, 697 NFkB inh 37*, Mdm2 MdmX PPI 24 and 697 NFkB conf 40*.
For CC(=C/c1ccco1)/C=N/NC(=O)CSc1nnc(SCc2ccc(C)cc2)s1 the results were Jurkat NFkB inh -2, Shn3 3UTR inh -12, Gli-Sufu antag -18, 697 NFkB inh 52*, Mdm2 MdmX PPI -31 and 697 NFkB conf 50*.
`COc1ccc(COCC(O)CN2CCN(S(=O)(=O)c3ccc(C(C)C)cc3)CC2)cc1` (centres undefined) gave Jurkat NFkB inh -5, Shn3 3UTR inh 0, Gli-Sufu antag 21, 697 NFkB inh 5 and Mdm2 MdmX PPI 17.
`COC(=O)COc1cccc2c(=O)n(CC(=O)N3CCCCC3)ccc12` gave Jurkat NFkB inh -6, Shn3 3UTR inh 4, Gli-Sufu antag 0, 697 NFkB inh 43*, Mdm2 MdmX PPI 16 and 697 NFkB conf 6.

Screening data (PubChem BioAssay)
